Data taken from PubChem BioAssay.
Where “and” joins values, the source holds several entries; their conditions need not be identical. Equal values may be shown once. Calls of active or inactive are those of the source. Cut-off read from the data, not from the text of the source, unless noted: active = parasite load remaining mostly below about 12% (no sharp cut-off); inactive = mostly above about 10%.

Experiments:
[1] = liver-stage malaria parasite growth inhibition, primary screen, cell-based, HepG2, luciferase luminescence, HepG2 viability (AID 624349);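 note: 100% = mean of DMSO negative control wells on the same plate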; conditions: P. berghei liver stage in HepG2, luciferase luminescence, concentration not given here; parasite load remaining: stronger effect = lower value; viability: measured here: HepG2 viability without parasites
[2] = stimulators of nuclear beta-catenin in C2C12, primary screen, imaging, WNT3A-conditioned medium, mouse C2C12, NPC library (AID 1117326; in the data active = nuclear beta-catenin stimulation mostly above about 4.2%, no sharp cut-off; inactive = mostly below about 10%; note: reference of the scale not given here); conditions: stronger effect = higher value
[3] = stimulators of insulin release from INS-1E, primary screen, cell-based, 5 mM glucose, NPC library (AID 1117329;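 active = compound raises insulin release from rat beta cells at 5 mM glucose, no numeric limit stated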; note: reference of the scale not given here); conditions: rat INS-1E insulin secretion, at 10 µM, stronger effect = higher value
[4] = growth inhibition of GSK3B-pretreated HCT116 cells – cell-based, CellTiter-Glo, 0.2 to 20 µM (AID 1117336;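 active = compounds lowering colon cancer cell viability after pretreatment blocking the GSK3B kinase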); conditions: HCT116 viability after GSK3B inhibitor, at 20 µM, stronger effect = higher value
[5] = inhibition of endothelial tube formation, primary screen, imaging, VEGF stimulated, CD31 staining, tube area, NPC library (AID 1117340;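 active = compound that reduces growth-factor-driven endothelial tube area in a mixed cell culture, no cutoff stated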); conditions: VEGF-stimulated ADSC/ECFC co-culture, at 10 µM, stronger effect = higher value
[6] = glucagon-like peptide 1 release enhancers, primary assay, NCI-H716 cell line, NPC library (AID 1117341;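 active = compound raises GLP1 secretion from the human gut endocrine cells, with no numeric limit stated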; note: reference of the scale not given here); conditions: NCI-H716 cells, at 10 µM, stronger effect = higher value
[7] = HCT116 colon cancer cell growth inhibition, primary screen, CellTiter-Glo luminescence, NPC library (AID 1117342;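 active = compounds that lower survival of HCT116 colon cancer cells in the luminescence readout, no numeric limit stated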); conditions: at 20 µM (top of the series)
[8] = CellTiter-Glo luminescent readout of SW480 viability loss, NPC library primary (AID 1117343;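 active = compounds that lower viability of the colon cancer cells in the luminescence readout, with no numeric limit stated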); conditions: CellTiter-Glo luminescence; at 20 µM (top of the series)
[9] = decreased DLD-1 cellular survival, CellTiter-Glo luminescent readout, NPC compound collection, primary HTS (AID 1117346;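 active = compounds that lower survival of DLD-1 colon cancer cells in the luminescence readout, no cutoff given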); conditions: DLD-1 viability, CellTiter-Glo luminescence; at 20 µM (top of the series)
[10] = target: 6-phosphogluconate dehydrogenase, decarboxylating (Homo sapiens) (UniProt P52209); assay: 6PGD enzyme inhibitors, primary screen, biochemical, human, recombinant enzyme, NADPH absorbance (AID 1159550;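 active = at least 20% inhibition of 6-phosphogluconate dehydrogenase activity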); conditions: recombinant 6PGD, NADPH absorbance 341 nm; at 10 µM; stronger effect = higher value
Chain of 6-phosphogluconate dehydrogenase, decarboxylating (Homo sapiens) (P52209 whole entry, looked up): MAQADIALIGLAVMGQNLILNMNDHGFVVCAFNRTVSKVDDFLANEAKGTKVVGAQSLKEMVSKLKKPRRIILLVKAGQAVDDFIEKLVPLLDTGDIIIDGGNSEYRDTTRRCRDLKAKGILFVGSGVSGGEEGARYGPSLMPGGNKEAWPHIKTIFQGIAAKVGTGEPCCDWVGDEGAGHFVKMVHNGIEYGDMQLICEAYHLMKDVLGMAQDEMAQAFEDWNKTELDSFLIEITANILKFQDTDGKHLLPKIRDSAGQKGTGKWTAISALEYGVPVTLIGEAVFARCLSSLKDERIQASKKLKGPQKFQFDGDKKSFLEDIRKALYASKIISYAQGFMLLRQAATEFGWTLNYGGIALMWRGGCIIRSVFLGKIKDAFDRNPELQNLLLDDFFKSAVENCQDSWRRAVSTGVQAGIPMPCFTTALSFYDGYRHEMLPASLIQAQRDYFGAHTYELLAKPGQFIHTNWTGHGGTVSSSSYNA

Q: For CN(C)c1ccc(C(=C2C=CC(=[N+](C)C)C=C2)c2ccc(N(C)C)cc2)cc1, which parasite load remaining [1] is on record?
A: -0.57% (inactive) and -0.18% (inactive)

Q: And the viability [1]?
A: 16.5% and 0%

Q: And the nuclear beta-catenin stimulation ([2]; at 10 µM)?
A: 1% (inactive)

Q: What about the nuclear beta-catenin stimulation ([2]; stimulation, at 2 µM) of the same compound?
A: 28.6%

Q: And the insulin secretion stimulation [3]?
A: -0.2% (inactive)

Q: And the viability decrease [4]?
A: 104% (active)

Q: And the tube area decrease [5]?
A: 108% (active)

Q: And the GLP1 secretion stimulation [6]?
A: -16% (inactive)

Q: What about the inhibition of viability [7] of the same compound?
A: 103% (active)

Q: And the viability decrease (inhibition) [8]?
A: 146% (active)

Q: What about the viability decrease (inhibition) [9] of the same compound?
A: 106% (active)

Q: What about the inhibition [10] of the same compound?
A: 5.37% (inactive)

Q: With COc1ccc(CN(CCN(C)C)c2ncccn2)cc1 as the compound, how does the parasite load remaining [1] read?
A: 161% (inactive) and 52.7% (inactive)

Q: And the viability [1]?
A: 86.2% and 91.9%

Q: And the nuclear beta-catenin stimulation ([2]; at 10 µM)?
A: 1.3% (inactive)

Q: What about the nuclear beta-catenin stimulation ([2]; stimulation, at 2 µM) of the same compound?
A: 2.3%

Q: What about the insulin secretion stimulation [3] of the same compound?
A: 1.5% (inactive)

Q: What about the viability decrease [4] of the same compound?
A: -26.6% (inactive)

Q: And the tube area decrease [5]?
A: 5% (inactive)

Q: What about the GLP1 secretion stimulation [6] of the same compound?
A: 4.9% (inactive)

Q: What about the inhibition of viability [7] of the same compound?
A: 14.6% (inactive)

Q: And the viability decrease (inhibition) [8]?
A: 4.3% (inactive)

Q: And the viability decrease (inhibition) [9]?
A: -22.1% (inactive)

Q: And the inhibition [10]?
A: 0.837% (inactive)

Q: For CCCCOc1ccc(CC(=O)NO)cc1, which parasite load remaining [1] is on record?
A: 13.5% (inactive) and 151% (inactive) and 84.2% (inactive)

Q: And the viability [1]?
A: 47.8% and 71.4% and 91%

Q: What about the nuclear beta-catenin stimulation ([2]; at 10 µM) of the same compound?
A: 0% (inactive)

Q: And the nuclear beta-catenin stimulation ([2]; stimulation, at 2 µM)?
A: 0.3%

Q: And the insulin secretion stimulation [3]?
A: 10.6% (inactive)

Q: And the viability decrease [4]?
A: 24.3% (inactive)

Q: What about the tube area decrease [5] of the same compound?
A: -1.4% (inactive)

Q: What about the GLP1 secretion stimulation [6] of the same compound?
A: -1.1% (inactive)

Q: And the inhibition of viability [7]?
A: 12.7% (inactive)

Q: What about the viability decrease (inhibition) [8] of the same compound?
A: 35.2% (inactive)

Q: What about the viability decrease (inhibition) [9] of the same compound?
A: 11.6% (inactive)

Q: What about the inhibition [10] of the same compound?
A: -6.77% (inactive)

Q: Which results are given for Cc1cc2cc3c(C)cc(=O)oc3c(C)c2o1?
A: parasite load remaining [1]: 179% (inactive) and 284% (inactive) and 171% (inactive); viability [1]: 95.9% and 75.4% and 91.9%; nuclear beta-catenin stimulation ([2]; at 10 µM): 2.9% (inactive); nuclear beta-catenin stimulation ([2]; stimulation, at 2 µM): 0.1%; insulin secretion stimulation [3]: -0.7% (inactive); viability decrease [4]: -8.2% (inactive); tube area decrease [5]: 1.6% (inactive); GLP1 secretion stimulation [6]: 0.5% (inactive); inhibition of viability [7]: 19.9% (inactive); viability decrease (inhibition) [8]: 35.5% (inactive); viability decrease (inhibition) [9]: -2.3% (inactive); inhibition [10]: -18.4% (inactive)

Q: For CCOc1ccc(Cc2nccc3cc(OCC)c(OCC)cc23)cc1OCC, which parasite load remaining [1] is on record?
A: 28.9% (inactive) and 13.1% (inactive)

Q: And the viability [1]?
A: 78.6% and 42.8%

Q: And the nuclear beta-catenin stimulation ([2]; at 10 µM)?
A: 1.8% (inactive)

Q: What about the nuclear beta-catenin stimulation ([2]; stimulation, at 2 µM) of the same compound?
A: 7.1%

Q: What about the insulin secretion stimulation [3] of the same compound?
A: 1.2% (inactive)

Q: And the viability decrease [4]?
A: -83% (inactive)

Q: And the tube area decrease [5]?
A: 39.2% (inactive)

Q: And the GLP1 secretion stimulation [6]?
A: 4.1% (inactive)

Q: And the inhibition of viability [7]?
A: 69.1% (active)

Q: What about the viability decrease (inhibition) [8] of the same compound?
A: 97.9% (active)

Q: What about the viability decrease (inhibition) [9] of the same compound?
A: 62.3% (active)

Q: What about the inhibition [10] of the same compound?
A: -5.46% (inactive)

Q: Which parasite load remaining [1] does the source give for Oc1c(Br)cc(Br)c2cccnc12 here?
A: 81.4% (inactive)

Q: And the viability [1]?
A: 68.8%

Q: And the nuclear beta-catenin stimulation ([2]; at 10 µM)?
A: 4.7% (inactive)

Q: What about the nuclear beta-catenin stimulation ([2]; stimulation, at 2 µM) of the same compound?
A: 0.1%

Q: And the insulin secretion stimulation [3]?
A: 2.4% (inactive)

Q: What about the viability decrease [4] of the same compound?
A: 113% (active)

Q: What about the tube area decrease [5] of the same compound?
A: 108% (active)

Q: And the GLP1 secretion stimulation [6]?
A: 4.3% (inactive)

Q: And the inhibition of viability [7]?
A: 96.7% (active)

Q: What about the viability decrease (inhibition) [8] of the same compound?
A: 153% (active)

Q: And the viability decrease (inhibition) [9]?
A: 99.7% (active)

Q: What about the inhibition [10] of the same compound?
A: 4.35% (inactive)

Q: Which results are given for Cn1c(=O)c2c(ncn2CCO)n(C)c1=O?
A: parasite load remaining [1]: 29.7% (inactive) and 108% (inactive); viability [1]: 47.6% and 91.1%; nuclear beta-catenin stimulation ([2]; at 10 µM): 2.5% (inactive); nuclear beta-catenin stimulation ([2]; stimulation, at 2 µM): 1.4%; insulin secretion stimulation [3]: 1.4% (inactive); viability decrease [4]: 15.8% (inactive); tube area decrease [5]: -12.3% (inactive); GLP1 secretion stimulation [6]: -0.6% (inactive); inhibition of viability [7]: -8% (inactive); viability decrease (inhibition) [8]: -1.2% (inactive); viability decrease (inhibition) [9]: -21.2% (inactive); inhibition [10]: -5.12% (inactive)

Q: What does the source list for CCCCc1nc(Cl)c(CO)n1Cc1ccc(-c2ccccc2-c2nn[nH]n2)cc1?
A: parasite load remaining [1]: 128% (inactive) and 49.4% (inactive); viability [1]: 84.8% and 98.4%; nuclear beta-catenin stimulation ([2]; at 10 µM): 2.6% (inactive); nuclear beta-catenin stimulation ([2]; stimulation, at 2 µM): 2.1%; insulin secretion stimulation [3]: 0.1% (inactive); viability decrease [4]: -41.3% (inactive); tube area decrease [5]: 11.8% (inactive); GLP1 secretion stimulation [6]: 1.1% (inactive); inhibition of viability [7]: -10.5% (inactive); viability decrease (inhibition) [8]: 28.5% (inactive); viability decrease (inhibition) [9]: -22.4% (inactive); inhibition [10]: -22.5% (inactive)

Q: Which parasite load remaining [1] does the source give for OCC(O)CN1CCN(c2ccccc2)CC1 (configuration not stated) here?
A: 36.8% (inactive) and 188% (inactive) and 98.1% (inactive)

Q: What about the viability [1] of the same compound?
A: 50.7% and 71.2% and 93.7%

Q: And the nuclear beta-catenin stimulation ([2]; at 10 µM)?
A: -1.5% (inactive)

Q: And the nuclear beta-catenin stimulation ([2]; stimulation, at 2 µM)?
A: 0.8%

Q: What about the insulin secretion stimulation [3] of the same compound?
A: 0.6% (inactive)

Q: What about the viability decrease [4] of the same compound?
A: -6.6% (inactive)

Q: And the tube area decrease [5]?
A: -0.2% (inactive)

Q: And the GLP1 secretion stimulation [6]?
A: -1.1% (inactive)

Q: What about the inhibition of viability [7] of the same compound?
A: 4.03% (inactive)

Q: What about the viability decrease (inhibition) [8] of the same compound?
A: 29% (inactive)

Q: And the viability decrease (inhibition) [9]?
A: -12.9% (inactive)

Q: What about the inhibition [10] of the same compound?
A: 8.41% (inactive)

Q: Which results are given for Cc1[nH]c(C)c(Cl)c(=O)c1Cl?
A: parasite load remaining [1]: 132% (inactive) and 21.1% (inactive) and 5.5% (inactive); viability [1]: 78.8% and 117% and 80.5%; nuclear beta-catenin stimulation ([2]; at 10 µM): 1.4% (inactive); nuclear beta-catenin stimulation ([2]; stimulation, at 2 µM): 0.4%; insulin secretion stimulation [3]: -1.1% (inactive); viability decrease [4]: 10.2% (inactive); tube area decrease [5]: -15.3% (inactive); GLP1 secretion stimulation [6]: 0.1% (inactive); inhibition of viability [7]: 6.55% (inactive); viability decrease (inhibition) [8]: 29% (inactive); viability decrease (inhibition) [9]: 11.2% (inactive); inhibition [10]: -15% (inactive)

Q: For Oc1c(Cl)cc(Cl)cc1Sc1cc(Cl)cc(Cl)c1O, which parasite load remaining [1] is on record?
A: 21.9% (inactive) and 0.17% (inactive)

Q: And the viability [1]?
A: 65.4% and 70%

Q: What about the nuclear beta-catenin stimulation ([2]; at 10 µM) of the same compound?
A: 41.4% (active)

Q: What about the nuclear beta-catenin stimulation ([2]; stimulation, at 2 µM) of the same compound?
A: 1.5%

Q: And the insulin secretion stimulation [3]?
A: 5.2% (inactive)

Q: And the viability decrease [4]?
A: 99.2% (active)

Q: What about the tube area decrease [5] of the same compound?
A: 103% (active)

Q: What about the GLP1 secretion stimulation [6] of the same compound?
A: 23.6% (active)

Q: What about the inhibition of viability [7] of the same compound?
A: 103% (active)

Q: And the viability decrease (inhibition) [8]?
A: 113% (active)

Q: What about the viability decrease (inhibition) [9] of the same compound?
A: 102% (active)

Q: What about the inhibition [10] of the same compound?
A: -6.91% (inactive)
